From PubChem
Sampled rows, rich in hits. Any-hit rate of the full collection: about 2.2%.
GalR3 antag: antagonists of human GalR3. HEK293 GalR3-CNG cAMP membrane potential fluorescence; galR3 body fused to GalR1 C-terminus. inhibition, % at 3 µM. 360,000 compounds, 0.44% hits;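 active means inhibition above the screen-wide average plus 3 SD, cut at about 13% in these data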;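 further: forskolin and galanin both at EC90 stimulate the cells; cAMP rise reported by CNG channel membrane potential dye signal; 0% = forskolin plus galanin with DMSO and 100% = forskolin alone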
Target sequence (O60755 1-299 limits assumed): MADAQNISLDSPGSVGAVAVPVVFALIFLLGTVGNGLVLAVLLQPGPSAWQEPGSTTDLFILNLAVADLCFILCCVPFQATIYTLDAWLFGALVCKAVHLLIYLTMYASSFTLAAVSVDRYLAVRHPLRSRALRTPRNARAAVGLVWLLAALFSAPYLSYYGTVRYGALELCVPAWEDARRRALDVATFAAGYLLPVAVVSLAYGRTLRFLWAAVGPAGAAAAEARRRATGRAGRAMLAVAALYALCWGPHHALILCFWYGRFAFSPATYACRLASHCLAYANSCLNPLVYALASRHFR
FXN GAA850 act: increases GAA850 frataxin promoter reporter activity. activation, % at 6 µM. HEK293 lucGAA850 FXN promoter luciferase reporter, 24 h; percent of 10 µM SAHA response. 360,000 compounds, 0.56% hits;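 active means activation above the average of all compounds screened plus 3 SD, cutoff fixed separately per campaign, cut at about 7.5% in these data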;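 further: 0% = DMSO wells and 100% = 10 µM SAHA wells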
Hsp70 activator: transcriptional activators of Hsp70; HeLa Hsp70 promoter luciferase reporter, luminescence; scaled: vehicle 0, proteasome-inhibitor control 100%; 200,000 compounds, 0.04% hits; AID 1203; activation, % at 10 µM;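 active means activation above the mean across all tested compounds plus 3 SD, cutoff set per campaign, cut at about 5.5% in these data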;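 further: 100% = MG132 at 30 µM as the positive control and 0% = DMSO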
HIF activator: HIF pathway transcriptional activation; U2OS HRE-luciferase reporter, luminescence; normalized: DMSO 0%, desferrioxamine 100%; activation, % at 7.5 µM (by protocol); 300,000 compounds, 0.32% hits;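 active means mean activation of at least 10% of the iron chelator positive control signal, with at least half of replicates also reaching 10%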
SMARCA2 act: increases SMARCA2 function in MMTV reporter cells; MG213 cells, MMTV-luciferase reporter, dexamethasone, overnight; activation, % at 9.1 µM; 370,000 compounds, 1% hits; in the data active means activation above about 7.8%;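 further: 0% = vehicle wells and 100% = reference activator wells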
SMARCA2 act conf: SMARCA2 activation, confirmation screen | shares compounds with SMARCA2 act | MG213 cells, MMTV-luciferase with dexamethasone, luminescence, overnight; MG213 cells expressing E1A, Rb sequestered; DMSO wells 0%, reference activator 100% | activation, % at 9.1 µM | 3,500 compounds, 30% hits;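 active means activation above its plate's cutoff, the mean activation of tested wells plus 3 SD, cut at about 7.9% in these data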
VP16 Luc act: counter-screen for SMARCA2 activators: GAL4-VP16 luciferase reporter activation; shares compounds with SMARCA2 act; HEK293 GAL4-VP16 pG5luc reporter, luciferase luminescence; scaled: DMSO wells 0%, SAHA wells 100%; activation, % at 9.1 µM; 3,500 compounds, 41% hits;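 active means activation above the solvent-only control well mean plus 3 SD, averaged across control plates, cut at about 5.2% in these data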
* = called active by the depositor; nt = no result shown.

SMILES	GalR3 antag	FXN GAA850 act	Hsp70 activator	HIF activator	SMARCA2 act	SMARCA2 act conf	VP16 Luc act
CCc1ccc(OCC(=O)NC(C)(C)C)cc1	0	2	0	0	-1	nt	nt
c1cnc(SCC2CCCCC2)c(-c2nc3ccccc3[nH]2)c1	nt	nt	nt	nt	5	nt	nt
COc1cccc(N=Nc2ccc3ccccc3c2O)c1	-4	5	nt	-17	8.0*	3	5.6*
COc1cc(C(=O)c2cocc2C(=O)c2ccc3c(c2)OCO3)cc(OC)c1OC	-7	-2	nt	1	9.0*	0	6.3*
CCN1CCN(CCc2nc3cc([N+](=O)[O-])ccc3n2C)CC1	0	1	nt	-1	-3	nt	nt
O=C(O)c1ccccc1C1Nc2ccccc2C(=O)N1CCCN1CCOCC1 (stereo not given)	-6	1	nt	-1	12*	-2	1
COc1ccccc1N(CC(=O)NC1CCCCC1)S(=O)(=O)c1ccccc1	-12	3	nt	0	-2	nt	nt
COc1ccc(/C=N\NC(=O)c2nn(C)cc2Cl)cc1CN1CCOCC1	-12	3	0	0	10*	-2	2
CS(=O)(=O)N(CC(=O)N1CCCCCC1)c1ccc2c(c1)OCCO2	-5	0	0	0	8.0*	-3	1
O=C(CC(=O)c1cccs1)c1ccncc1	-5	3	nt	nt	10*	2	4
Cc1ccc(OCC(=O)NCCO)cc1C	-7	-1	0	0	10*	1	5
CCOC(=O)[C@@]12CN(C(=O)OC(C)(C)C)CC=C1N(Cc1ccc(OC)cc1)C(=O)[C@H]2CC(=O)NCc1cccc(C(F)(F)F)c1	nt	nt	nt	nt	-4	nt	nt
CC(C)(C)c1ccc(NC(=O)Nc2ccc(OCC(=O)N3CCOCC3)cc2)cc1	-1	3	0	2	8.2*	5	15*
COCC1CCN(C(=O)c2ccc(OC)c(OC3CCN(C(C)C)CC3)c2)CC1	-2	1	nt	1	0	nt	nt
O=C(NCCc1c[nH]c2ccccc12)OCc1cn(-c2ccc(Cl)cc2)nn1	nt	nt	nt	nt	-1	nt	nt
Cc1n[nH]c(C)c1S(=O)(=O)NCCc1cccc(F)c1	nt	nt	nt	nt	-4	nt	nt
Cc1ccc(NC(=O)N2CCC(NC(=O)c3ccco3)CC2)cc1	-5	0	nt	-23	1	nt	nt
COc1ccc2c(COC(=O)c3n[nH]c4ccccc34)cc(=O)oc2c1	-1	0	0	3	9.5*	6	11*
CCOc1ccc(CNC(=O)c2ccc3nc(N4CCOCC4)sc3c2)cc1	4	0	nt	0	1	nt	nt
CCCC[C@H]1C2CC(OC(=O)NCCCc3ccccc3)C(C2)[C@H]2CCCCN21 (stereo not given in full)	nt	nt	nt	nt	11*	0	1
COC(=O)C1CN(Cc2ccc(OC)cc2)CCS(=O)(=O)N1Cc1cn(CCOC(C)=O)nn1 (stereo not given)	nt	nt	nt	nt	-5	nt	nt
O=C(CCc1ccccc1-c1ccccc1CCNC(=O)c1ccccc1)NCc1ccccc1	nt	nt	nt	nt	-2	nt	nt
O=C(CS(=O)c1ccc(C(F)(F)F)cc1[N+](=O)[O-])Oc1ccc(Cl)cc1 (stereo not given)	6	1	1	3	11*	14*	0
O=C(O)c1cc(-c2ccc3ccccc3n2)nc2ccccc12	-12	5	nt	1	13*	3	7.7*
Nc1ccc(S(=O)(=O)NC2(C(F)(F)F)NC(=O)N(Cc3ccccc3)C2=O)cc1 (stereo not given)	-8	-1	nt	0	8.0*	-5	0
SMILES	GalR3 antag	FXN GAA850 act	Hsp70 activator	HIF activator	SMARCA2 act	SMARCA2 act conf	VP16 Luc act
COc1ccc(C(=O)OCCN(C)C2CN(Cc3cn(Cc4cccc(F)c4)nn3)S(=O)(=O)C2)cc1OC (stereo not given)	nt	nt	nt	nt	-1	nt	nt
Cc1c(C(=O)NCc2ccc(Cl)c(Cl)c2)sc(=O)n1Cc1ccc(S(=O)(=O)N(C)C)cc1	0	-3	nt	nt	-2	nt	nt
COc1ccc(/C=N/N=C2/NC(=O)C(c3ccccc3)(c3ccccc3)S2)cc1	-5	-2	0	0	8.3*	-1	0
O=C(Nc1nc2c(F)cc(F)cc2s1)c1ccccn1	-4	4	0	10*	11*	-14	20*
COc1ccc(/C=C2\CN(Cc3ccccc3)C/C(=C\c3ccc(OC)c(O)c3)C2=O)cc1O	-5	-13	nt	-5	5	nt	nt
Cc1cc(C)c(C#N)c(SCc2cc3c(cc2Cl)OCO3)n1	-5	2	0	-1	13*	-2	0
Cc1ccc(C(=O)CSc2nc(C)cc(=O)[nH]2)cc1	-1	-3	0	1	8.2*	-2	0
COc1ccc(C2C(C(=O)N3CCN(c4ccccn4)CC3)CCC(=O)N2c2cc(OC)c(OC)c(OC)c2)cc1 (stereo not given)	-1	1	0	0	8.0*	0	2
COC(=O)[C@]12C[C@H](CC(=O)NCCCCc3ccccc3)C(=O)N(CCC3=CCCCC3)C1=C[C@H](C1CCCC1)O[C@@H]2C	nt	nt	nt	nt	-4	nt	nt
O=C(/C=C/c1ccccc1Cl)Nc1cccnc1	-10	4	nt	1	9.0*	8.3*	7.5*
CC1=NN(Cc2ccccc2)C(=O)C1	-9	-3	0	-1	10*	-4	1
CS(=O)(=O)Nc1cccc(-c2cc(NC=O)c3ncc(-c4ccc(F)c(Cl)c4)n3c2)c1	-4	0	nt	nt	9.1*	6	2
O=C(Cn1cc(SCc2cccc(Cl)c2)c2ccccc21)N1CCOCC1	-8	6	0	2	18*	3	5.4*
COc1ccc(S[C@]2(C(=O)N3CCOCC3)CC(=O)N(c3ccsc3)[C@@H]2c2ccc(OC)cc2)cc1	nt	nt	nt	nt	1	nt	nt
O=C1CCCCCCCN1Cc1ccccc1	2	0	nt	0	-2	nt	nt
CC(=O)c1cccc(NC(=S)NC(=O)C(C)C)c1	-1	1	0	1	8.7*	-1	0
CCOC(=O)c1sc(NC(=O)c2cncc(Br)c2)nc1C	-8	nt	1	-1	10*	4	9.3*
COc1cc2c(C#CCCO)c(-c3ccsc3)oc(=O)c2cc1OC	-8	-4	nt	nt	9.3*	11*	2
c1ccc(-n2cnc3cc(NCc4ccco4)ccc32)cc1	5	5	0	5	9.6*	5	8.2*
Cc1occc1C(=O)N/N=C/C1=C(N2CCOCC2)C(=C\c2ccc(Cl)cc2Cl)/CC1	-5	2	0	0	12*	2	0
Cc1nn(C)c(C)c1S(=O)(=O)N1CCCC(C(=O)NCC2COc3ccccc3O2)C1 (stereo not given)	-2	1	0	nt	1	nt	nt
Cn1cccc1CC(=O)NNC(=S)Nc1ccccc1Cl	-1	4	-1	0	8.3*	-2	4
CC(=O)Nc1cc(C(=O)OCC(=O)c2ccccc2)ccc1C	-10	1	0	2	8.3*	6	10*
CCCCOc1ccc(C(=O)NCCc2ccccc2)cc1	-5	4	nt	0	8.4*	8	13*
C=C1C(=O)OC2C1CCC(C)C1C=CC(=O)C12C (stereo not given)	-2	-8	nt	nt	21*	21*	4
